# Rows were chosen to be rich in hits. Some 19% of all compounds tested hit in one or more screens of this group.
# TDP1 cell noCPT: qHTS for Inhibitors of human tyrosyl-DNA phosphodiesterase 1 (TDP1): qHTS in cells in absence of CPT; DT40 Tdp1-/- hTDP1 cells, no CPT, ATP luminescence, 48 h; Potency, µM (top dose mostly 46.2 µM), without a hit: at the highest dose activity change, negative = growth inhibition, actives largely listed as inhibitors; 15% of 420,000 active; AID 686978, 2013; also: potency is read from the fitted curve at half-maximal effect; nearly all actives have a fitted effect of over 55% in size
#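 Camptothecin absent (DMSO only). Human TDP1-complemented DT40 knockout cells, 400 cells/well, 37 °C for minimum 48 hr; ATP measured via CellTiter-Glo, 30 min dark incubation, luminescence.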
# DT40 TDP1 CPT: qHTS for Inhibitors of human tyrosyl-DNA phosphodiesterase 1 (TDP1): qHTS in cells in presence of CPT. 12% of 420,000 active. chicken DT40 Tdp1-/-;hTDP1 cells + 20 nM CPT, ATP luminescence, 48 h. Potency, µM (doses to about 46.2 µM), without a hit: at the top dose activity change, negative = growth inhibition, usual class: inhibitors; also: potency is read from the fitted curve at half-maximal effect; nearly all actives have a fitted effect of over 55% in size
#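 Cell growth measured by CellTiter-Glo luminescence after a minimum 48 h, 37 C compound exposure with 20 nM CPT in Tdp1-knockout DT40 cells stably expressing hTDP1, seeded 400/well; qHTS titration format.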
# IL-1B inflam inh: qHTS for Inhibitors of Inflammasome Signaling: IL-1-beta AlphaLISA Primary Screen; activity change, % at 57.5 µM; THP-1 LPS/ATP IL-1B secretion, AlphaLISA, 16 h; stronger effect = lower value; 4.7% of 360,000 active; in the data active = activity change below about -50%; inconclusive = mostly about -30% to -49%
#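 THP-1 cells pretreated 1 hr with compounds (up to 57.5 uM final), then stimulated with LPS (250 ng/mL final) plus ATP (1.25 mM final); secreted IL-1B measured by AlphaLISA after 16 hr, decreased signal indicating inhibition.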
# HT1080 IDH1KD tx: qHTS for induction of synthetic lethality in tumor cells producing 2HG: qHTS for the HT-1080-IDH1KD cell line. HT-1080 IDH1 knockdown viability, ATP luminescence, 48 h. Potency, µM (titrated, usually from 46.1 µM), without a hit: at the top dose activity, negative = toxicity, most hits filed as cytotoxic. 2% of 360,000 active;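 also: potency is read from the fitted curve at half-maximal effect; 0% = DMSO wells and -100% = cell-free medium wells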
#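 Cytotoxicity counter-line: IDH1KD HT-1080, 48 h, CellTiter-Glo. Curves classed by r2, magnitude and activity.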
# HT1080NT lethal: qHTS for induction of synthetic lethality in tumor cells producing 2HG: qHTS for the HT-1080-NT fibrosarcoma cell line; 1.6% of 360,000 active; HT-1080-NT fibrosarcoma viability, CellTiter-Glo ATP luminescence, 48 h; Potency, µM (titrated, usually from 46.1 µM), without a hit: top-dose activity, negative = less viability, actives largely listed as cytotoxic;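 also: NT is the 2HG producing partner of a matched IDH1 knockdown line; potency is read from the fitted curve at half-maximal effect; 0% = DMSO-treated cells and -100% = media-only wells without cells; nearly all actives have a fitted effect of over 55% in size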
#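 A 48-hour cytotoxicity screen used HT-1080-NT cells plated 2 hours before compound delivery. ATP-based CellTiter-Glo luminescence measured viability, normalized to DMSO and no-cell controls.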
# Active calls of the source: *; i = inactive; ? = inconclusive; . = no result given; [ ] = another dose, or the depositor's remark. Unless noted, calls follow the shape of the dose curve; as a rule, active = well fitted curve in the direction sought with a large enough effect; inconclusive = small, poorly fitted or top-dose-only effect, or another doubt; inactive = no such curve, though single readings can be large; an effect the other way counts as inactive or inconclusive. Unless noted, % is scaled to controls: 0 for no effect and ±100 for the full control effect.
SMILES,TDP1 cell noCPT,DT40 TDP1 CPT,IL-1B inflam inh,HT1080 IDH1KD tx,HT1080NT lethal
CCC(=O)N1CCc2cc(S(=O)(=O)N3CCCC3)ccc21,-11.3%,-3.4%,4.0,2.5%,2.2%
CCN(CC)S(=O)(=O)c1ccc2c(c1)nc(SCC(=O)N1CCCCCC1)n2-c1ccc(OC)cc1,23.1µM*,14.6µM*,?,-11.8%,-1.9%
Cc1n[nH]c(C)c1C(=O)CC1(O)C(=O)N(CCc2ccccc2)c2ccc(Cl)cc21 (stereo not drawn),23.1µM*,?,5.0,-18.8%,-27.0%
Cc1cc2oc(=O)cc(CN3CCN(Cc4ccccc4)CC3)c2cc1O,7.31µM*,8.2µM*,6.3,0.0%,-1.1%
CCSc1oc(-c2ccccc2)nc1S(=O)(=O)c1ccccc1,-15.0%,-28.5%,-6.2,2.4%,-3.2%
COc1ccc(S(=O)(=O)N(C)c2ccc(C(=O)NCc3ccco3)cc2)cc1,?,?,-7.6,7.0%,9.1%
CC(C)C(NC(=O)OCc1ccccc1)C(=O)NC(Cc1c[nH]c2ccccc12)C(=O)O (stereo not drawn),2.0%,-11.8%,0.0,5.2%,13.3%
CC(C)(CO)CNc1ccn2nccc2n1,?,13µM*,-78.5*,-3.4%,-10.0%
Cc1cc(=O)oc2cc(OCC(=O)Nc3nnc(C(C)C)s3)ccc12,2.1%,-12.9%,28.0,16.6%,25.5%
COc1cc(OC)c2nc(C)c3c(c2c1)N(c1ccc(O)cc1)CC3,16.4µM*,?,.,2.5%,?
O=C(Nc1nc(-c2ccccc2)cs1)C1COc2ccccc2O1 (stereo not drawn),?,-5.3%,-4.6,-10.9%,-13.6%
CC(C)(C)c1ccc(-c2noc(CCC(=O)NCC3CCCO3)n2)cc1 (stereo not drawn),?,20.6µM*,0.4,-18.2%,-2.5%
Cc1onc(-c2ccccc2)c1C(=O)Nc1nnc(C(C)(C)C)s1,2.1%,-6.2%,27.4,-3.4%,3.7%
Cc1ccc(S(=O)(=O)N(OCc2ccccc2)C(C)C(=O)O)cc1 (stereo not drawn),7.2%,9.1%,27.0,13.8%,1.8%
Cc1nnc(SCCn2c(N3CCN(C)CC3)nc3c2c(=O)n(C)c(=O)n3C)s1,-4.9%,-16.6%,-15.9,3.5%,-6.8%
COc1ccc2c(c1)N(C(=O)CSc1n[nH]c(C)n1)C(C)(C)C=C2C,-5.7%,-6.5%,22.9,2.5%,2.0%
C=C(C)Cn1c(-c2ccc(OC)cc2)nc2ccccc21,14.6µM*,13µM*,-0.8,-11.0%,-2.9%
CC1CN(C(=O)c2ccccc2NS(=O)(=O)c2ccc(Cl)cc2)CC(C)O1 (stereo not drawn),-3.9%,-9.2%,9.2,-6.3%,18.6%
CCOC(=O)c1ccc(-c2ccc(N3C(c4cccc(OC)c4)=Cc4ccc(F)cc4C3CC(C)=O)cc2)cc1F (stereo not drawn),-17.4%,-22.6%,30.8,16.9%,-3.7%
COC(=O)C12OCC34C(CC5C(C)=C(O)C(=O)CC5(C)C3C(O)C1O)OC(=O)C(OC(=O)C=C(C)C)C24 (stereo not drawn),0.146µM*,0.0651µM*,.,0.0366µM*,-26.4%
COc1ccc(S(=O)(=O)N2CCOC2CNC(=O)C(=O)NCCCN2CCCC2=O)cc1OC (stereo not drawn),-7.6%,-1.2%,-13.7,-6.8%,-3.0%
CCOc1ccc(-n2c(C)cc(/C=N\NC(=O)CC(=O)NC3CCCCC3)c2C)cc1,13µM*,18.4µM*,-29.1,-26.9%,-25.6%
COc1cc2[nH]c(=O)n(CCC(=O)N3CCN(Cc4ccccc4)CC3)c(=O)c2cc1OC,?,-5.7%,14.9,9.8%,14.0%
O=C(CCSc1nc(-c2ccc3c(c2)OCO3)cc(C(F)(F)F)n1)NCc1ccco1,?,?,-19.0,-16.8%,-12.2%
N/C(=N\OC(=O)c1ccccc1)C(Cc1ccccc1)C(=O)NOC(=O)c1ccccc1 (stereo not drawn),2.59µM*,2.91µM*,-88.6*,?,?
SMILES,TDP1 cell noCPT,DT40 TDP1 CPT,IL-1B inflam inh,HT1080 IDH1KD tx,HT1080NT lethal
O=C(Nc1ccc(Cl)cc1)Nc1ccccc1CC[N+](=O)[O-],?,13µM*,-14.7,-9.0%,-13.4%
CCc1ccc(/C=C\C(=O)N2CCc3ccccc3C2)cc1,2.1%,-1.4%,?,21.4%,17.0%
Nc1c(C2CCCCC2)c(=O)on1C(=O)c1ccccc1,?,?,13.4,12.8%,7.3%
Cc1cccc(NC(=O)CC2Nc3cccc4cccc(c34)NC2=O)c1 (stereo not drawn),?,16.4µM*,10.2,?,?
Cc1cccc(C)c1NC(=O)/C(=C/c1ccco1)c1ccccc1,13µM*,18.4µM*,-15.9,-12.9%,-0.9%
COc1ccc(C=C(C(=O)c2ccccc2)C(=O)c2ccccc2)cc1,?,?,-82.5*,?,18.4µM*
Cc1ccc(S(=O)(=O)N2CCOCC(=O)NCCOCCNC(=O)COCC2)cc1,-7.9%,-0.8%,5.8,11.7%,4.6%
Cc1cc(C)c(C)c(S(=O)(=O)N2CCN(c3ncnc4ccccc34)CC2)c1C,8.2µM*,10.3µM*,9.0,23.1µM*,?
Cc1ccccc1OCC(O)Cn1c(Br)nc2c1c(=O)n(C)c(=O)n2C (stereo not drawn),?,?,48.6,-4.6%,-12.5%
CC(C)c1nc2c(c(=O)c3ccccc3n2C)c(=O)n1CCc1ccccc1,9.2µM*,?,.,0.0%,-5.5%
O=C(Nc1cnn(Cc2ccc(Cl)cc2)c1)c1cccs1,8.2µM*,11.6µM*,-26.7,?,?
CC1(Cc2cccc(C#N)c2)C(=O)Nc2c(Cl)cccc21 (stereo not drawn),-26.2%,-20.2%,-4.6,7.2%,9.5%
COc1ccc(CC(=O)N2CCc3cc(OC)c(OC)cc3C2COc2ccc(OC)cc2)cc1 (stereo not drawn),16.4µM*,?,.,.,.
COC(=O)c1c(-c2cccc(C)c2)csc1NC(=O)C1CCCO1 (stereo not drawn),18.4µM*,?,-8.9,-4.7%,-6.0%
O=C(Nc1ccccc1)N(Cc1cccs1)C1CCCC1,?,?,-1.4,-5.7%,1.7%
CCCC(=O)N1CCc2cc(OC)c(OC)cc2C1COc1ccc2c(C)cc(=O)oc2c1 (stereo not drawn),13µM*,?,.,.,.
COc1ccc(CCNC(=O)c2cc(C(=O)c3cc(C)ccc3O)cn(CCc3ccc(OC)cc3)c2=O)cc1,?,?,0.0,3.4%,-0.2%
Cc1cc(OCC(=O)Nc2ccccc2C)no1,7.3%,-0.2%,-8.5,15.4%,-0.6%[9.24 µM]
Cc1cc2cc(CN(CC3CCCO3)C(=S)NCc3ccco3)c(=O)[nH]c2cc1C (stereo not drawn),16.4µM*,?,-75.2*,-6.3%,-8.8%
